# Results from PubChem BioAssay (NCI).
# Compounds without any hit were thinned out: in the full panel of roughly 83,000, 20% have a hit.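 Method: cells in 96-well plates; compound added at one concentration; 48 h incubation; percent growth measured; values under 10 scored active.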 A number with no mark means an inactive call. Calls of active or inactive are those of the source.
# Test system: NCI/ADR-RES ovarian
# Assay: NCI-60 one-dose screen, 48 h (100 = growth as untreated, 0 = no growth, -100 = all killed)
# Conditions: 10 µM unless noted
# Description: Growth inhibition of the NCI/ADR-RES human […] tumor cell line is measured as a screen for anti-cancer activity. Cells are grown in 96 well plates and exposed to the test compound for 48 hours. Compounds are tested at a single concentration, which is 10^-5 M for most compounds. The reported endpoint is percent growth (GI% or GIPRCNT), where numbers from 0 - 100% represent growth inhibition, and numbers from -100% - 0 represent cell death. For example, a value of 40 represents 60% growth inhibition. A value of 0 means no net growth occurred over the course of the experiment. A value of -40 indicates 40% of cells at the beginning of the experiment died by the end of the experiment. A value of -100 means all cells are dead at the end of the experiment.
# NCI-60 Human Tumor Cell Lines Screen was performed using the standard one-dose NCI protocol, which is described in more detail at https://dtp.cancer.gov/discovery_development/nci-60/default.htm.
# Compounds with GIPRCNT values below 10 were considered active. Activity score was based on GIPRCNT using the following formula: […]
# Score is 0 for GIPRCNT values of 100 or above, 50 for GIPRCNT values of 0, and 100 for GIPRCNT values of -100.
row,SMILES,growth
1,CCOC(=O)C(Cc1ccccc1)n1c(O)c(C=Nc2ccc(C(=O)OCCN(CC)CC)cc2)sc1=O (stereo not given),107%
2,COc1cc(CCn2nnc3c(NCCCCO)ncnc32)cc(OC)c1,104%
3,O=c1oc2cc(OS(=O)(=O)c3ccc(F)cc3)ccc2c2c1CCCCC2,51.1%
4,O=C1Nc2cc(Cl)ccc2Oc2cc(Oc3ccccc3)ccc21,18.9%
5,O=C(OCCCCOC(=O)n1cnc2ccccc21)n1cnc2ccccc21,105%
6,CN(C)CCCNC(=O)C(c1ccccc1)c1ccccc1,97.7%
7,Clc1nc(Cl)c2ncn(C/C=C/Cn3cnc4c(Cl)nc(Cl)nc43)c2n1,99%
8,COc1ccc(/C=C/C(=O)c2cccc(B(O)O)c2)cc1O,48.9%
9,CCC#CC[C@H]1C/C=C2/C(=O)C=C[C@@H]2C/C=C\CCCC(=O)O1,22.7%
10,CCOC(=O)[C@H](CSSc1ncnc2cc[nH]c12)NC(=O)[C@@H](C)c1ccc2cc(OC)ccc2c1,18.6%
11,Cc1c(C2=NNC(c3ccc4c(c3)OCO4)C2)[n+]([O-])c2ccccc2[n+]1[O-] (stereo not given),95.4%
12,CCN1C(=O)N(CC)C2Nn3c(s/c(=C\c4cccc(F)c4)c3=O)=NC21 (stereo not given),30.6%
13,CC1CCN(C(=O)CSc2nc3sc4c(c3c(=O)[nH]2)CCCC4)CC1,109%
14,Cc1ccc(Oc2nc3ccccc3cc2-c2nnc(Cn3c(COc4ccccc4)nc4ccccc43)o2)cc1,34.6%
15,O=S(=O)(NCCCNc1nccc(-c2c(-c3ccc(F)c(O)c3)nc3sccn23)n1)c1ccc(Cl)cc1,103%
16,O=C(Nc1cccc(C(F)(F)F)c1)Nc1ccc(OCc2nnc(-c3ccccc3)o2)c(F)c1,37%
17,CC(=O)/C=C/c1cc2cc(Cl)ccc2[nH]c1=O,100%
18,CC(=O)Nc1ccc(S(=O)(=O)NC(CCC(=O)Nc2ccc(Cl)cc2)C(=O)O)cc1 (stereo not given),100%
19,O=C(CCCn1c(=O)c2sc3ccccc3c2n2nnc(-c3ccccc3)c12)NCCc1cnc[nH]1,36.1%
20,COc1ccc(C(=O)/C=C/c2ccc(/C=C/c3cc(OC)c(OC)c(OC)c3)cc2)cc1,50%

row,SMILES,growth
1,CCOC(=O)c1cc(/C(=N\O)c2cc(OC)c(OC)c(OC)c2)n2c(C)cccc12,29.3%
2,CCCCC[C@@H]1Cc2cc(O)c(C(=O)O)c3c2[C@H](C[C@@]2(CCCO2)O3)O1,96.1%
3,COc1cc(C2C=C(C)N=C3SC(C)=NN32)cc(OC)c1OC (stereo not given),101%
4,COc1cc(-c2csc(NC(=O)c3cc(C(F)(F)F)cc(C(F)(F)F)c3)n2)cc(OC)c1OC,16.2%
5,COC(=O)C(CC(=O)c1ccc(-c2ccccc2)cc1)c1ccccc1 (stereo not given),17.5%
6,COc1ccc(C2=NN(c3ccc(S(N)(=O)=O)cc3)C(c3cn(-c4ccccc4)nc3-c3ccc(Cl)cc3)C2)cc1 (stereo not given),90.1%
7,Cc1ccnc2nc(C(=O)OCC(=O)Nc3ccc(-c4ccccc4)cc3)nn12,98.3%
8,COC1=CC(c2ccc[nH]2)=N/C1=C\c1[nH]c(C)c(CCCn2cc(CCCCCCCCC[C@@H]3Cc4cc(O)ccc4C4CC[C@]5(C)[C@@H](O)CC[C@H]5C43)nn2)c1C (stereo not given in full),69.5%
9,Nc1ccc(S(=O)(=O)c2ccc(Cl)cc2)cc1,95.2%
10,c1cc(-c2ccc3c(c2)OCO3)n2nccc2n1,107%
11,NC(=O)c1cccc(N2Cc3ccccc3OC3=C2C(=O)c2c(O)ccc(O)c2C3=O)c1,10%
12,COc1ccc(-c2cn[nH]c2-c2cc(OC)c3c(c2)OCO3)cc1,5.12% (active)
13,COc1cccc(C2CC(=O)Nc3c2c(C)nn3-c2nc3ccccc3[nH]2)c1OC (stereo not given),73.2%
14,CCNC(=O)CCCCC(=O)c1c(C)[nH]c(/C=C2\N=C(c3ccc[nH]3)C=C2OC)c1C,15.4%
15,CN(C)C/C=C/C(=O)Nc1cc2c(Nc3ccc(F)c(Cl)c3F)ncnc2cc1OCCOC(F)F,20.1%
16,Clc1cccc(Cl)c1Cn1c(-c2cncs2)nc2ccccc21,73%
17,COc1cccc(NC(=O)Cn2cc3c(=O)oc4ccccc4c3n2)c1,100%
18,C=C1C(=O)O[C@H]2[C@H]1CC/C(COC(=O)NCCc1ccc(Br)cc1)=C\CC[C@@]1(C)O[C@@H]21,58.4%
19,Cc1ccc(Cn2c(-c3nonc3N)nc3ccccc32)cc1,49.2%
20,CC(=O)Nc1nc(C(=O)N2N=C(C)/C(=C/c3ccccc3)C2=O)cs1,110%
